The results in this text go back to publication PMC10726135, “HNF4α isoforms regulate the circadian balance between carbohydrate and lipid metabolism in the liver”.

Over roughly 18,000 sequences, “log2 normalized intensity” has its median near 0.39; the highest 2% begin near 6.6. Many of the other results were omitted from the sample, so the highest values are more common in it than they were.

The assay concerns the target T1, HNF4alpha2 (COS-7 nuclear extract) (Homo sapiens, UniProt P41235 1-474).
T1 sequence: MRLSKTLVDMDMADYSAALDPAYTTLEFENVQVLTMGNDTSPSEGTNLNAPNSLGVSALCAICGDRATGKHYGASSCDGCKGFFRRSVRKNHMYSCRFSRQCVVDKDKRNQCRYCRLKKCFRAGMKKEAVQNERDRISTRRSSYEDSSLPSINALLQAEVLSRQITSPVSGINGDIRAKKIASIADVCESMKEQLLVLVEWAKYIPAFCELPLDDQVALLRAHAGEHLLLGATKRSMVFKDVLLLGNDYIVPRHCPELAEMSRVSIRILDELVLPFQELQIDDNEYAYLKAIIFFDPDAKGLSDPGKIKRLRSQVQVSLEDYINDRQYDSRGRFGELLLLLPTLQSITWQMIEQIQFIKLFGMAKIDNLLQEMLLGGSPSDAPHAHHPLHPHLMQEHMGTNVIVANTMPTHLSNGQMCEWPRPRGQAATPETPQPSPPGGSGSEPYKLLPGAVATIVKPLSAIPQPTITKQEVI
Kind of assay: protein-binding microarray; COS-7 nuclear extract on double-stranded Agilent 4x180k PBM; binding buffer, salt, pH and temperature not given in the material; high values mean tight binding. Particulars: chain copies: 2; label: 3' end of strand 1 on the slide; dsDNA, one strand shown. The method in brief: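 Binding signal is the background-corrected, normalized gProcessedSignal calculated by Agilent software. It was measured by applying nuclear extracts of COS-7 cells transiently transfected with a human HNF4α isoform expression vector to a custom Agilent SurePrint G3 4x180k array of ~44,000 double-stranded ~60-nt test sequences in quadruplicate, then imaging bound HNF4α on an Agilent G2565CA scanner at 2-µm resolution.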
For the sequence “AGATAGTGACGGAGGTGACCTTTGGTTGTCGCCTAGGGAGATTAGAGTATCGGTCGA”, the binding signal was determined as 5.52 log2 normalized intensity. Regarding “TCTATCTGTATTCTGAAGCCCTACAGCCCAGCCTAGGGAGATTAGAGTATCGGTCGA”, the binding signal was determined as -0.864 log2 normalized intensity. The figure for “ACAAGCAACCCTCCTCCCTTTGGCCATGAAGCCTAGGGAGATTAGAGTATCGGTCGA” is 1.54 log2 normalized intensity; for “TCTCTGGCTTGATCCCTGAACTTTGCTCCCGCCTAGGGAGATTAGAGTATCGGTCGA” it is 7.97 log2 normalized intensity; for “AGGAGGCACTGATAAGCGTATTTCAACCTTGCCTAGGGAGATTAGAGTATCGGTCGA” it is 0.384 log2 normalized intensity.

Take “GCCATGGACTGCTGACCTTTGAACCCTGAGGCCTAGGGAGATTAGAGTATCGGTCGA”: the binding signal turned out to be 10.1 log2 normalized intensity.

As for “TCTTTTTGCCACTAGGGGTCACTGTCACATGCCTAGGGAGATTAGAGTATCGGTCGA”, the binding signal stood at 2.7 log2 normalized intensity. The same measure for “CCCCACCCCCACTGCCTGACCCCAAGTAATGCCTAGGGAGATTAGAGTATCGGTCGA”: 6.98 log2 normalized intensity. The same measure for “CTCTAACCACTTTGAAATAGTGACCTCTGCGCCTAGGGAGATTAGAGTATCGGTCGA”: 4.36 log2 normalized intensity; for “AAGGTCAGCAAGCCTGGAGTTCTGATGTTCGCCTAGGGAGATTAGAGTATCGGTCGA”: 0.534 log2 normalized intensity. Regarding “TTCACCTTTCGCCCTTTGTCCTATGACTCTGCCTAGGGAGATTAGAGTATCGGTCGA”, the binding signal turned out to be 4.63 log2 normalized intensity. Consider “CCCTCTGAGTGTTTGACCTTTCACCCAGAAGCCTAGGGAGATTAGAGTATCGGTCGA”, for which the binding signal is 6.42 log2 normalized intensity. For “TTAGCTTCCTCCCTTGGAATGTGACCTTAGGCCTAGGGAGATTAGAGTATCGGTCGA”, the binding signal came out at 4.12 log2 normalized intensity. As to “GGATTTTTTCTTGGACTTTGGTCATCCTTTGCCTAGGGAGATTAGAGTATCGGTCGA”, the binding signal came to 6.83 log2 normalized intensity.

“ATGACCTTTGAGCAATAGGAAATGGGAGGGGCCTAGGGAGATTAGAGTATCGGTCGA”: the binding signal was determined as 2.34 log2 normalized intensity.

For “CTCATGTGGTCCTAAAATTGACCTTTGATCGCCTAGGGAGATTAGAGTATCGGTCGA”, the binding signal worked out at 10.5 log2 normalized intensity. Take “AAATCCCCGCCTTTGACACAGGCGACCTTCGCCTAGGGAGATTAGAGTATCGGTCGA”: the binding signal is 3.94 log2 normalized intensity. The figure for “AGAAGGAAAAGGCCTGACCTTTGCCCTCTGGCCTAGGGAGATTAGAGTATCGGTCGA” is 10.1 log2 normalized intensity; for “TCCAAAAGGGCAGCAGTAACCCCCCAGGAGGCCTAGGGAGATTAGAGTATCGGTCGA” it is 3.7 log2 normalized intensity; for “AGGGGCTGCTGGGAGTTGTAGTTTTTTGGGGCCTAGGGAGATTAGAGTATCGGTCGA” it is 1.54 log2 normalized intensity. Regarding “ACTGCTCCAGTGGACATTGGCCCTTTGACCGCCTAGGGAGATTAGAGTATCGGTCGA”, the binding signal was found to be 5.99 log2 normalized intensity. “ATCCCCGCTCCCCTCCCCCACCCGCGGTCCGCCTAGGGAGATTAGAGTATCGGTCGA”: the binding signal came to 6.38 log2 normalized intensity. For “GGGGGTAAAGTGGATTGCTGGCCTTTTATCGCCTAGGGAGATTAGAGTATCGGTCGA”, the binding signal was 0.814 log2 normalized intensity.

Consider “ATCTGGTGGTGGTTCTTGTTTCATTGCACAGCCTAGGGAGATTAGAGTATCGGTCGA”, for which the binding signal was found to be 1.84 log2 normalized intensity.

As for “TTTGAAGCAAAGCCTTTGAGCAGATGGAAGGCCTAGGGAGATTAGAGTATCGGTCGA”, the binding signal is 0.0298 log2 normalized intensity.

On to “GGTCTCCTTGCCCCACCCCCCACCCCAGAAGCCTAGGGAGATTAGAGTATCGGTCGA”, for which the binding signal came to 6.86 log2 normalized intensity. With “CCCTTTGGCCTTTCTAATTATTTACAGGGAGCCTAGGGAGATTAGAGTATCGGTCGA”, the binding signal amounted to 0.82 log2 normalized intensity.

Take “AAGTTCAAGTAGATAAAATCAAACAGATGTGCCTAGGGAGATTAGAGTATCGGTCGA”: the binding signal was 1.02 log2 normalized intensity.

In the case of “GTGGACTTTGTCCTGTGGGCTGTAAAAATCGCCTAGGGAGATTAGAGTATCGGTCGA”, the binding signal turned out to be 5.03 log2 normalized intensity.

With “GCCACCCTCCTCTCTGGGTCAAAGGTCATCGCCTAGGGAGATTAGAGTATCGGTCGA”, the binding signal came out at 9.58 log2 normalized intensity. Turning to “TCAGATGAGACTTTGGACTTTTGAACTAAGGCCTAGGGAGATTAGAGTATCGGTCGA”, the binding signal came out at 6.42 log2 normalized intensity. The figure for “CAGGGGTCATCAGATAGATGGTCAGTGAACGCCTAGGGAGATTAGAGTATCGGTCGA” is 1.44 log2 normalized intensity. With “AAACTTATCTTGTGACCTTTGACTCATTATGCCTAGGGAGATTAGAGTATCGGTCGA”, the binding signal was found to be 6.43 log2 normalized intensity.

As for “GTGAGGGAGGAGACTTTGACCTCTGCTAGGGCCTAGGGAGATTAGAGTATCGGTCGA”, the binding signal worked out at 5.43 log2 normalized intensity. On to “GTTGCTTCCACCTATGAGTCTGTAAAGTCAGCCTAGGGAGATTAGAGTATCGGTCGA”, for which the binding signal is 0.468 log2 normalized intensity. The same measure for “CCTCCTCTCTGGGTCAAAGGTCATCGCACCGCCTAGGGAGATTAGAGTATCGGTCGA”: 7.54 log2 normalized intensity; for “CTGGACTATGCCTTGAACTTTAAGGCACCTGCCTAGGGAGATTAGAGTATCGGTCGA”: 1.07 log2 normalized intensity. As to “CCTTGGATCTCCTGCACCTGAACTTTGCTCGCCTAGGGAGATTAGAGTATCGGTCGA”, the binding signal was found to be 6.35 log2 normalized intensity. “ACGACCTTTGGACTTGAATTATCCTTATGGGCCTAGGGAGATTAGAGTATCGGTCGA”: the binding signal was 6.27 log2 normalized intensity. Turning to “TAAAACTGCAGATTGACTCAGGCATTCTGAGCCTAGGGAGATTAGAGTATCGGTCGA”, the binding signal stood at -0.529 log2 normalized intensity. Take “TCAGCCCACAGGTCAATCCAGGTTGCTGCCGCCTAGGGAGATTAGAGTATCGGTCGA”: the binding signal worked out at -0.646 log2 normalized intensity. Consider “GTACCTTGACCTTCTCTGTTAACCCTTTGCGCCTAGGGAGATTAGAGTATCGGTCGA”, for which the binding signal is 3.76 log2 normalized intensity. For “CAAAGTCCGCTTGCCTGAGGGTCATGACTAGCCTAGGGAGATTAGAGTATCGGTCGA”, the binding signal was determined as 2.26 log2 normalized intensity.

For the sequence “CATGGACTTTGAACCAAGATATGCTAACATGCCTAGGGAGATTAGAGTATCGGTCGA”, the binding signal came to 4.81 log2 normalized intensity.
